Reference: PubChem BioAssay AID743279 (National Center for Advancing Translational Sciences (NCATS), 2014)
The whole screen tested about 360,000 compounds, of which about 17,000 (4.7%) were called active. Another 5% or so got no clear call; they are omitted. Shown is part of a subset that was picked to be rich in actives. Unmarked numbers belong to inactive results. Rule as the data show it: active = activity change below about -50%; inconclusive = mostly about -30% to -49%; inactive = weaker than that.

test: qHTS for Inhibitors of Inflammasome Signaling: IL-1-beta AlphaLISA Primary Screen; settings: THP-1 LPS/ATP IL-1B secretion, 16 h; at 57.5 µM, active compounds read low
How it was run: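 Secreted IL-1B measured by AlphaLISA bead assay after 16 h compound exposure of THP-1 cells; compounds (final up to 57.5 uM) added 1 h before LPS (250 ng/mL) and ATP (1.25 mM) stimulation; lower signal means less secretion.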
% is scaled to controls: 0 for no effect and ±100 for the full control effect.

Q: With `COc1ccc(OC(C)C(=O)Nc2cccnc2)cc1` (stereo unspecified) as the molecule, how does the activity change read?
A: -0.423%

Q: With `N#Cc1ccc(-c2ccc3nccn3c2)cc1` as the molecule, how does the activity change read?
A: 13.1%

Q: With `CCCCN(C)CCNC(=O)CSCc1ccc(C)cc1` as the molecule, how does the activity change read?
A: 16.4%

Q: Which activity change does the source give for `COc1ccc(NC(=O)N2CCC(Cc3ccccc3)CC2)cc1` here?
A: -50.3% (active)

Q: Which activity change does the source give for `Cc1cccc(NC(=O)Nc2ccc3c(c2)OCO3)n1` here?
A: -14.3%

Q: With `COCCNC(=O)C1C(=O)Nc2ccccc2C(=O)N1c1ccc2c(c1)OCCO2` (stereo unspecified) as the molecule, how does the activity change read?
A: 23.8%

Q: With `COc1ccc(-n2c(C)cc(C(=O)CN3C(=O)NC4(CCc5ccccc54)C3=O)c2C)cc1` (stereo unspecified) as the molecule, how does the activity change read?
A: -85.6% (active)

Q: For `CC(=O)Nc1cccc(-c2ccnc3c2CC(C)(C(=O)NCc2ccco2)O3)c1` (stereo unspecified), which activity change is on record?
A: 78.5%

Q: Which activity change does the source give for `O=C(Nc1cc(F)ccc1F)c1ccc2c(=O)n3c(nc2c1)CCC3` here?
A: -13.9%

Q: With `O=C(NCCc1cccc(F)c1)C1CC(O)CN1C(=O)Nc1ccccc1` (stereo unspecified) as the molecule, how does the activity change read?
A: 22.4%

Q: With `O=C(Cc1ccc([N+](=O)[O-])cc1)NCCS(=O)(=O)N1CCN(c2ccccc2)CC1` as the molecule, how does the activity change read?
A: 16.3%

Q: Which activity change does the source give for `CCOC(=O)c1ccc2c(c1)nc(C)n2CC` here?
A: -16.9%

Q: For `O=C(NCC1CCCCC1)NCC1CCCCC1`, which activity change is on record?
A: 5.16%

Q: With `CCCNC(=O)C1(C)CCN(C(=O)c2ccc(F)cc2Cl)C1` (stereo unspecified) as the molecule, how does the activity change read?
A: 16.4%

Q: With `COc1cc(CNC2CCCCC2)c(Br)cc1OC1CCCC1` as the molecule, how does the activity change read?
A: -64.3% (active)

Q: For `O=C(O)c1ccccc1-c1cccc2nncn12`, which activity change is on record?
A: -10.3%

Q: With `N#C/C(=C(/O)COC(=O)COc1ccc(Cl)cc1)c1nc2ccccc2[nH]1` as the molecule, how does the activity change read?
A: -99.4% (active)

Q: Which activity change does the source give for `CCc1ccc([C@@H]2CC(=O)[C@@H]3CN(S(=O)(=O)c4ccc(C)cc4)[C@H](c4ccc(Cl)cc4)C[C@@H]3N2S(=O)(=O)c2ccc(C)cc2)cc1` here?
A: 9.82%

Q: With `CCCCCNC(=O)C(c1ccc(OC)cc1)n1c(=O)c(-c2ccccc2)nc2ccccc21` (stereo unspecified) as the molecule, how does the activity change read?
A: -10.4%

Q: With `CCCCCCSc1ccc(-c2nc3ccc(Cl)cn3c2NCc2ccccc2)cc1` as the molecule, how does the activity change read?
A: -8.09%

Q: With `O=c1cc(N2CCCCC2)c(-c2ccccc2)nn1Cc1cccc(F)c1` as the molecule, how does the activity change read?
A: -2.53%

Q: For `CC1(C(=O)NS(=O)(=O)Cc2cccc(Cl)c2)CCN1C(=O)Cc1ccccc1` (stereo unspecified), which activity change is on record?
A: 3.48%

Q: For `C=CCNC(=O)/C(=C\c1cccc([N+](=O)[O-])c1)NC(=O)c1ccccc1`, which activity change is on record?
A: 11.9%

Q: For `COc1cccc(/C=C2\C=C(c3ccc(C)cc3)OC2=O)c1OC(C)=O`, which activity change is on record?
A: -5.9%

Q: With `O=[N+]([O-])c1ccccc1/C=C/CN1CCC(O)CC1` as the molecule, how does the activity change read?
A: 7.25%

Q: With `COCCCNC(=O)CN1C(=O)CSc2ccc(S(=O)(=O)N3CCOCC3)cc21` as the molecule, how does the activity change read?
A: -5.17%

Q: For `CC1CCN(C(=O)c2ccccc2NC(=O)Cc2ccccc2)CC1`, which activity change is on record?
A: 29.6%

Q: With `O=C(N[C@H]1C/C=C\C(c2cccc(F)c2)N(Cc2ccccc2)C(=O)C1)OCC1c2ccccc2-c2ccccc21` (stereo partly specified) as the molecule, how does the activity change read?
A: -10%

Q: For `CSC1=N/C(=C\C=C\c2cccs2)C(=O)S1`, which activity change is on record?
A: -92.1% (active)

Q: Which activity change does the source give for `Cc1nc(/N=C(\N)NC(=O)NC2CCCCC2)nc2ccccc12` here?
A: -104% (active)

Q: For `CCC1Nc2ncnc(N3CCN(c4ccccc4)CC3)c2N(Cc2ccc(Cl)cc2)C1=O` (stereo unspecified), which activity change is on record?
A: -19.1%

Q: Which activity change does the source give for `COc1cc2cc(C(=O)N/N=C/c3cccc(OC)c3OC)[nH]c2cc1OC` here?
A: -70% (active)

Q: For `NC(=O)CSc1nnc(-c2cccc(S(=O)(=O)N3CCOCC3)c2)o1`, which activity change is on record?
A: -7.22%

Q: For `COc1ccc(C(C)(O)c2nc(-c3cc(F)cc(F)c3)cs2)cc1` (stereo unspecified), which activity change is on record?
A: 42.9%

Q: Which activity change does the source give for `O=C(Nc1ccc2c(c1)[C@@H]1C[C@@H](CC(=O)N3CCCCC3)O[C@@H](CO)[C@@H]1O2)NC1CCCCC1` here?
A: 7.94%

Q: Which activity change does the source give for `Cc1cccc(-n2ncc(Cl)c(Cl)c2=O)c1` here?
A: -100% (active)

Q: With `Cc1c(NC(=O)CSc2nnc(-c3cccnc3)n2N)c(=O)n(-c2ccccc2)n1C` as the molecule, how does the activity change read?
A: 25.5%

Q: Which activity change does the source give for `O=C(/C=C/c1ccc([N+](=O)[O-])o1)NNC(=O)c1ccc(F)cc1` here?
A: -102% (active)

Q: Which activity change does the source give for `CC1Oc2ccccc2N(Cc2cccnc2)C1=O` (stereo unspecified) here?
A: -12.7%

Q: For `C[C@H]1CN([C@@H](C)CO)C(=O)CCCn2nncc2CO[C@@H]1CN(C)Cc1ccc(Oc2ccccc2)cc1`, which activity change is on record?
A: 8.16%

Q: Which activity change does the source give for `O=C(NCc1cccc(C(F)(F)F)c1)c1cccc(S(=O)(=O)N2CCN(Cc3ccccc3)CC2)c1` here?
A: 0%

Q: For `Nc1nc2ncccn2c1-c1ccccc1`, which activity change is on record?
A: 18.6%

Q: Which activity change does the source give for `Cc1ccc(C(=O)N2CCC(n3nccc3NC(=O)Nc3cccc(F)c3)CC2)cn1` here?
A: 8.12%

Q: For `CCCc1ccc(S(=O)(=O)N2CCN(C(=O)c3cc(C)on3)CC2)cc1`, which activity change is on record?
A: 21.7%

Q: For `COc1ccc(NC(=O)c2cc(-c3ccc(C)o3)nc3ccccc23)cc1`, which activity change is on record?
A: -5.74%

Q: With `CC(C)(CNCC(O)c1ccccc1)N1CCOCC1` (stereo unspecified) as the molecule, how does the activity change read?
A: -7.93%

Q: Which activity change does the source give for `COc1cc(OC)nc(S(C)(=O)=O)n1` here?
A: -95.5% (active)

Q: For `CCOCCCNc1c(CC)c(C)c(C#N)c2nc3ccccc3n12`, which activity change is on record?
A: -7.67%

Q: Which activity change does the source give for `COCc1cccc(-c2csc(C(O)c3ccc(F)cc3)n2)c1` (stereo unspecified) here?
A: -9.62%

Q: Which activity change does the source give for `COc1cc(CCC(=O)N2CCN(c3ccccc3Cl)CC2)cc(OC)c1OC` here?
A: 7.36%

Q: Which activity change does the source give for `C/C(=N\Nc1nncc2ccccc12)c1ccc(Cl)c([N+](=O)[O-])c1` here?
A: -6.54%

Q: Which activity change does the source give for `O=C(Nc1cccc(S(=O)(=O)Nc2ccc(Cl)cc2)c1)c1ccc2c(c1)OCCO2` here?
A: -81.3% (active)

Q: Which activity change does the source give for `Cc1ccc(Nc2nc(N)nc(CN3CCN(Cc4ccccc4)CC3)n2)cc1Cl` here?
A: 0%

Q: With `N#Cc1c(-c2ccc(F)cc2)nc(-c2ccccc2)[nH]c1=O` as the molecule, how does the activity change read?
A: 8.84%

Q: Which activity change does the source give for `CCC(=O)OCc1c(C(F)(F)F)nn(C)c1Oc1cccc(C(F)(F)F)c1` here?
A: 2.89%

Q: With `CCCNC(=O)C[C@@H]1CC[C@@H]2[C@H](COC[C@H](O)CN2C(=O)c2cc(Cl)cc(Cl)c2)O1` as the molecule, how does the activity change read?
A: 35%

Q: For `Cc1ccc(S(=O)(=O)N(CC(=O)Nc2cccnc2)c2ccc(Br)cc2)cc1`, which activity change is on record?
A: -14.5%

Q: With `Cc1ccc(-n2cnc3ncnc(-c4ccccc4)c32)cc1` as the molecule, how does the activity change read?
A: -9.14%

Q: With `Cc1nc(-c2ccccc2)sc1C(=O)/C=C/c1ccccc1` as the molecule, how does the activity change read?
A: -84.3% (active)

Q: With `COCCCNC(=O)Cc1ccc(-n2c(C)nc3cccnc32)cc1` as the molecule, how does the activity change read?
A: 22.7%

Q: With `CN(Cc1ccccc1)C(=O)CCC1CCN(C(=O)c2ccco2)CC1` as the molecule, how does the activity change read?
A: -7.63%

Q: With `CCCn1c(=N)n(CC(=O)c2ccc(Cl)c(Cl)c2)c2ccccc21` as the molecule, how does the activity change read?
A: -91.6% (active)

Q: For `CCc1noc(C)c1C(=O)Nc1nc(-c2ccccc2)cs1`, which activity change is on record?
A: 61.4%

Q: With `CC[C@]12c3[nH]c4cc(CCC(=O)N(C)C)ccc4c3CCN1C(=O)[C@@H](CC(=O)NCCCN(C)C)C[C@@H]2C(=O)N1CCN(C(=O)c2ccco2)CC1` as the molecule, how does the activity change read?
A: 0%

Q: With `COc1ccc(CN2C[C@H]3CON(C)[C@H]3C[C@H]2c2ccc(-c3cccc(F)c3)cc2)cc1` as the molecule, how does the activity change read?
A: 11.4%

Q: Which activity change does the source give for `O=C(Nc1c(Br)cc2c(c1Br)Cc1cc([N+](=O)[O-])ccc1-2)C(Cl)Cl` here?
A: 39%

Q: For `CC(=O)Nc1cccc(OCC(=O)/C=C2\N(C)c3ccccc3C2(C)C)c1`, which activity change is on record?
A: -82% (active)

Q: Which activity change does the source give for `COc1ccc(Cc2nnc(NC(=O)c3cc(OC)c(OC)c(OC)c3)s2)cc1OC` here?
A: 64.7%

Q: For `Cn1nc(C(=O)OCC(=O)N(Cc2ccccc2)C(C)(C)C)c2ccccc2c1=O`, which activity change is on record?
A: 10.9%

Q: With `NC(=O)Cc1ccc2sc(-c3ccccc3)nc2c1` as the molecule, how does the activity change read?
A: -14.8%

Q: For `O=C(c1ccc(Oc2ccc(Cl)cc2)c([N+](=O)[O-])c1)N1CCCC1`, which activity change is on record?
A: -22.3%

Q: For `O=C(CNC(=O)c1ccc(-c2ccccc2)cc1)OCc1ccc(Cl)cc1`, which activity change is on record?
A: 18.8%

Q: Which activity change does the source give for `Cc1ccc(-c2ccc(/C=N/NC(=O)CN3CCOCC3)o2)cc1[N+](=O)[O-]` here?
A: -11%

Q: For `COC(=O)CCCCC1=CCC2C(=O)C=C(O)C2C1` (stereo unspecified), which activity change is on record?
A: 46.8%

Q: With `CC1(C)OC(=O)C2=C(C[C@@H](C3CC3)O[C@H]2c2ccc(Cl)cc2)O1` as the molecule, how does the activity change read?
A: 6.02%

Q: For `Cc1cc(Br)ccc1NC(=O)c1cnc(N2CCN(c3ccccn3)CC2)c2ccccc12`, which activity change is on record?
A: 1.57%

Q: With `COc1ccc(C(=O)CCC(=O)Nc2ccc(Cl)cc2)cc1` as the molecule, how does the activity change read?
A: 4.81%

Q: With `COc1ccc(CNC(=O)c2ccc(-c3cccnc3)c3ccoc23)cc1OC` as the molecule, how does the activity change read?
A: -14.6%

Q: With `C[C@H](NC(=O)[C@@H]1CCCN1C(=O)[C@@H]1CCCN1C(=O)c1ccccc1)c1ccccc1` as the molecule, how does the activity change read?
A: 9.38%

Q: Which activity change does the source give for `COc1ccc(-n2cc(CNC3CCOCC3)c(-c3cccc(F)c3)n2)cc1` here?
A: -66.6% (active)

Q: With `Fc1ccc2[nH]c3c(N4CCN(Cc5ccc6c(c5)OCO6)CC4)ncnc3c2c1` as the molecule, how does the activity change read?
A: -94.7% (active)

Q: With `COc1ccc(CNC(=O)COC(=O)C(CCSC)N2C(=O)c3ccccc3C2=O)cc1` (stereo unspecified) as the molecule, how does the activity change read?
A: 5%

Q: For `CSc1nnc2c(n1)OC(c1cn(C)c3ccccc13)N(C(C)=O)c1ccccc1-2` (stereo unspecified), which activity change is on record?
A: 0.333%

Q: Which activity change does the source give for `CCc1cc(C(N)=O)c(NC(=O)c2ccc(OC)cc2)s1` here?
A: -102% (active)

Q: For `COc1ccc(CCNC(=S)N2CCN(S(=O)(=O)c3ccc(Cl)cc3)CC2)cc1`, which activity change is on record?
A: 0%

Q: For `N#CCCN(C(=O)Nc1ccc(Cl)c(Cl)c1)C1CCCCC1`, which activity change is on record?
A: -24.2%

Q: Which activity change does the source give for `O=S(=O)(Cc1cc(Sc2ccccc2)nc(-c2ccccc2)n1)c1ccccc1` here?
A: 0%

Q: For `CC(C)C[C@@H]1Cc2[nH][nH]c(=O)c2[C@H](CCc2ccccc2)O1`, which activity change is on record?
A: -2.24%

Q: For `C[C@H]1CN([C@@H](C)CO)C(=O)CCCn2cc(nn2)CO[C@@H]1CN(C)S(=O)(=O)c1ccc(-n2cccn2)cc1`, which activity change is on record?
A: -21.5%

Q: For `CC(=O)c1ccccc1NC(=O)COC(=O)C1COc2ccccc2O1` (stereo unspecified), which activity change is on record?
A: 22.8%

Q: Which activity change does the source give for `COc1ccc(-c2oc(/N=C/N3CCCC3)c(C#N)c2-c2ccc(OC)cc2)cc1` here?
A: -12.8%
